From PubChem BioAssay (NCATS)
Inconclusive results are not listed. Where a call stands in place of a potency, no number is given. The source made the active and inactive calls. Calls follow the shape of the dose curve; as a rule, active = well fitted cell-killing curve with a large enough effect; inconclusive = small, poorly fitted or top-dose-only effect, or effect the other way; inactive = no such curve, though single readings can be large or run the other way.

How the values were obtained:
[1] = Viability qHTS for spleen associated tyrosine kinase inhibitor (SYKi) naive MV4-11 cells (AID 1963823); also: nearly all actives have a fitted effect of over 40% in size
Method in brief: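 Viability of MV4-11 AML cells lacking prior SYK inhibitor exposure is scored by CellTiter-Glo luminescence following 72 hr compound incubation at 37 C, 5% CO2, seeded at 500 cells per well.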

[2] = Viability qHTS for spleen associated tyrosine kinase inhibitor (SYKi) drug resistant MV4-11 cells (AID 1963824); also: nearly all actives have a fitted effect of over 35% in size
Method in brief: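 SYK inhibitor-resistant MV4-11 AML cells, 500 per well, added to predispensed compounds and incubated 72 hr at 37 C, 5% CO2. Viability measured by CellTiter-Glo luminescence after 10 min at room temperature.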
Potency is read from the fitted curve at half-maximal effect.

SMILES	Potency [1]	Potency [2]	viability (% of control) [1]	viability, % of control [2]
Nc1nonc1-c1nc2cnccc2n1C1CCCCC1	0.517 µM (active)	0.731 µM (active)	–	–
CC(C)=C1CC2C(CCC2(C)O)C(C)(O)CC1=O (stereo unspecified)	inactive	inactive	–	–
CC(CCC1(O)OC2CC3C4CCC5CC(O[C@@H]6O[C@H](CO)[C@@H](O)[C@H](O)[C@H]6O[C@@H]6O[C@@H](C)[C@H](O)[C@@H](O)[C@H]6O)C(O)CC5(C)C4CCC3(C)C2C1C)CO[C@@H]1O[C@H](CO)[C@@H](O)[C@H](O)[C@H]1O (stereo partly specified)	–	–	87.7% [at 9.25 µM] (inactive)	109% [at 9.25 µM] (inactive)
COc1c(F)cccc1C(=O)N1C[C@@H](C)CC[C@H]1CNc1ccc(Br)cn1	9.2 µM (active)	9.2 µM (active)	–	–
CO[C@H]1C=C2C(CC[C@H](O[C@@H]3O[C@H](CO)[C@@H](O)[C@@H](O)[C@H]3O)C2(C)C)[C@]2(C)CC[C@]3(C)C([C@H](C)C(O)C(C=C(C)C)O[C@@H]4O[C@H](CO)[C@@H](O)[C@@H](O)[C@H]4O)CC[C@@]3(C)C12 (stereo partly specified)	–	–	86.9% [at 9.25 µM] (inactive)	90.7% [at 9.25 µM] (inactive)
COc1cc(O)cc(C)c1C(=O)O[C@H]1[C@@H](OC(C)=O)[C@H](n2ccc(=O)[nH]c2=O)O[C@@H]1CO	inactive	inactive	–	–
C=C1C[C@]23C[C@@]1(O)CC[C@H]2[C@@]12C=C[C@H](O)[C@@](C)(C(=O)O1)[C@H]2[C@@H]3C(=O)O	inactive	inactive	–	–
CC(C)(N)c1cc(C(=O)N[C@@H]2CCc3ccc(Oc4ccnc5c4CCC(=O)N5)cc3C2)cc(C(F)(F)F)c1	0.92 µM (active)	1.3 µM (active)	–	–
CC1=C2C[C@H]3O[C@@]3(C)CCC3O[C@@]3(C)C[C@@]2(O)OC1=O (stereo partly specified)	inactive	inactive	–	–
Cn1c(=O)cc(N2CCCC(N)C2)n(Cc2ccccc2C#N)c1=O (stereo unspecified)	inactive	inactive	–	–
C=CC(C)(CC/C=C(\C)CC/C=C(\C)CC(O)/C=C(\C)C(=O)O)O[C@@H]1O[C@H](CO)[C@@H](O)[C@H](O)[C@H]1O[C@@H]1O[C@H](CO)[C@@H](O)[C@H](O)[C@H]1O (stereo partly specified)	inactive	inactive	–	–
COC(=O)CC[C@H](NC(=O)[C@H](CC(C)C)NC(=O)OCc1ccccc1)C(=O)N[C@@H](Cc1cnc[nH]1)C(=O)N[C@@H](CC(=O)OC)C(=O)CF	–	–	80.3% [at 9.25 µM] (inactive)	91.2% [at 9.25 µM] (inactive)
CC(CC(C)O[C@@H]1O[C@H](CO)[C@@H](O)[C@H](O)[C@H]1O)OC(=O)/C=C/c1ccc(O)cc1 (stereo partly specified)	inactive	inactive	–	–
C[S+](CC[C@H](N)C(=O)[O-])C[C@H]1O[C@@H](n2cnc3c(N)ncnc32)[C@H](O)[C@@H]1O (stereo partly specified)	inactive	inactive	–	–
CC(C)=CCC[C@](C)(O)[C@H]1CC[C@]2(C)[C@@H]1[C@H](O)CC1[C@@]3(C)CC[C@H](O)C(C)(C)C3[C@@H](O[C@@H]3O[C@H](CO)[C@@H](O)[C@H](O)[C@H]3O[C@@H]3OC[C@@H](O)[C@H](O)[C@H]3O)C[C@]12C (stereo partly specified)	inactive	inactive	–	–
OCCc1ccc(O[C@@H]2O[C@H](CO)[C@@H](O)[C@H](O)[C@H]2O)c(O)c1	inactive	inactive	–	–
Cc1ccc2c(Cl)cc(Cl)c(O)c2n1	inactive	inactive	–	–

SMILES	Potency [1]	Potency [2]	viability (% of control) [1]	viability, % of control [2]
C=C1C2(C)CC3C4(C)C=CC(=O)OC(C)(C)C4CCC3(C)C1(C(=O)OC)C(=O)C(C)(O)C2=O (stereo unspecified)	inactive	0.224 µM (active)	–	–
CC(C)(C)c1ccc(C(=O)Nc2cn3cc(-n4ccnc4)ccc3n2)cc1	1.84 µM (active)	5.17 µM (active)	–	–
CNC(=O)c1cc(Oc2ccc(NC(=O)c3cccc(C(F)(F)F)c3)cc2)ccn1	11.6 µM (active)	11.6 µM (active)	–	–
Cc1nc(C#Cc2ccnc(Cl)c2)c(C)n1-c1ccc(OC(F)(F)F)cc1	20.6 µM (active)	23.1 µM (active)	–	–
CCCC(CCC)C(=O)NCc1ccc2c(cnn2-c2ccccc2OC)c1	10.3 µM (active)	8.2 µM (active)	–	–
CC[C@H](CO)Nc1nc(NCc2ccc(-c3ccccn3)cc2)c2ncn(C(C)C)c2n1	0.13 µM (active)	0.259 µM (active)	–	–
CC(=O)OCC(=O)O[C@@H]1[C@H]2[C@@H](OC(=O)c3ccccc3)[C@@H](C)C[C@]2(O)[C@H](OC(C)=O)C2(C)[C@H]3CC(C)(C)C(=O)[C@@H]3CC1(OC(C)=O)[C@@H]2OC(C)=O (stereo partly specified)	inactive	inactive	–	–
CN(C)CC/C=C1\c2ccccc2COc2ccccc21	inactive	inactive	–	–
C=C1C[C@]23C[C@H]1CC[C@H]2C1=C[C@H]2OC(=O)[C@@](C)([C@H]1[C@@H]3C(=O)O)[C@H]2O	inactive	inactive	–	–
C=C1C2(CCC(=O)OC2(C)C)CC(OC(=O)/C(C)=C/C)C2(C)C13OC14C(=O)OC(C)(C(=O)C12C(=O)OC4C)C3OC(C)=O (stereo unspecified)	inactive	inactive	–	–
Cn1nnc(-c2ccc(-c3ccc(N4C[C@H](COP(=O)(O)O)OC4=O)cc3F)cn2)n1	inactive	inactive	–	–
CC(C)c1nc(-c2ccc(NC(=O)Nc3cccc(C(F)(F)F)c3)c3ccccc23)c2c(N)nccn12	0.366 µM (active)	0.411 µM (active)	–	–
OC[C@H]1O[C@@H](OC[C@H]2O[C@@H](OCc3ccccc3)[C@H](O)[C@@H](O)[C@@H]2O)[C@H](O)[C@@H](O)[C@@H]1O	inactive	inactive	–	–
COc1ccc(CCc2nc3cc(-c4c(C)noc4C)ccc3n2C[C@H](C)N2CCOCC2)cc1Cl	7.31 µM (active)	5.8 µM (active)	–	–
C=C(C)C1CCC2(C(=O)O[C@@H]3O[C@H](CO[C@@H]4O[C@H](CO)[C@@H](O)[C@H](O)[C@H]4O)[C@@H](O)[C@H](O[C@@H]4O[C@@H](C)[C@H](O)[C@@H](O)[C@H]4O)[C@H]3O)CCC3(C(=O)O)C(CCC4C5(C)CCC(O)C(C)(C)C5CCC43C)C12 (stereo partly specified)	–	–	84.2% [at 9.25 µM] (inactive)	114% [at 9.25 µM] (inactive)
COc1ccc(C[C@H](N)C(=O)N[C@@H]2[C@H](O)[C@H](n3cnc4c(N(C)C)ncnc43)O[C@@H]2CO)cc1	0.184 µM (active)	0.184 µM (active)	–	–
